# Data reported in PubChem BioAssay.
# Unmarked numbers belong to inactive results. How the calls were made is not given here.
# System: Aerobactin synthetase IucA (Klebsiella pneumoniae hvKP1)
# Experiment: IucA enzyme inhibition, primary screen, biochemical, Spectrum library (AID 1346200);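 further: 100% = wells without compound and 0% = wells lacking enzyme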
# Conditions: malachite green pyrophosphate, A620, at 8 µM, active compounds read low
row,SMILES,activity remaining [%]
1,OC[C@H]1O[C@@H](O[C@H]2[C@H](O)[C@@H](O)[C@@H](O)O[C@@H]2CO)[C@H](O)[C@@H](O)[C@@H]1O,107
2,Nc1ccc(S(=O)(=O)Nc2nccs2)cc1,101
3,CC(=O)OCC(=O)[C@@]1(O)CCC2C3CC[C@@H]4C[C@H](O)CC[C@]4(C)C3C(=O)C[C@@]21C (stereo not given in full),97.5
4,COc1ccc(-c2cc(=O)c3c(O)c(OC)c(OC)c(OC)c3o2)cc1OC,80.1
5,CC[C@H](C)C(=O)O[C@H]1C[C@@H](C)C=C2C=C[C@H](C)[C@H](CC[C@@H]3C[C@@H](O)CC(=O)O3)[C@H]21,119
6,Cc1cc(C)nc(NS(=O)(=O)c2ccc(N)cc2)n1,111
7,O=C(O[C@@H]1Cc2c(O)cc(O)cc2O[C@@H]1c1ccc(O)c(O)c1)c1cc(O)c(O)c(O)c1,107
8,O=C1c2ccccc2C(=O)c2c1ccc(O)c2O,112
9,CC(=O)Oc1cccc2c1C(=O)c1c(OC(C)=O)cc(C(=O)O)cc1C2=O,102
10,Cn1cc[nH]c1=S,99.8
11,Nc1cc(C(Cl)=C(Cl)Cl)c(S(N)(=O)=O)cc1S(N)(=O)=O,104
12,CC1=C(CCC(=O)O)c2cc3nc(cc4[nH]c(cc5[nH]c(cc1n2)c(C)c5C(C)O)c(C)c4C(C)O)C(C)=C3CCC(=O)O (stereo not given),107
13,C#CCCCCCCCCCCCc1ccco1,113
14,COc1ccc2c(c1)OC[C@@H](Cc1ccc(OC)c(OC)c1)[C@@H]2O,121
15,Nc1ccccc1C(=O)CC(N)C(=O)O (stereo not given),118
16,CN1C(C(=O)Nc2ccccn2)=C(O)c2sccc2S1(=O)=O,82.2
17,CNCc1ccccc1,108
18,NC(N)=O,91.3
19,COc1cc2ccc(=O)oc2c(OC)c1OC,124
20,CC1(C)O[C@@H]2[C@@H](CO[C@@]3(COS(N)(=O)=O)OC(C)(C)O[C@@H]23)O1,115

row,SMILES,activity remaining [%]
1,C=CCCCCCCCCC(=O)O,111
2,CCOC(=O)OC(C)OC(=O)C1N2C(=O)C(NC(=O)[C@H](N)c3ccccc3)C2SC1(C)C (stereo not given in full),104
3,C=CCCCCCCCCCCCC(O)CC(O)CO (stereo not given),76.1
4,O=c1cc(-c2cccc(O)c2)oc2ccc(O)cc12,101
5,COc1ccc2c(c1)[C@@]1(C)CCC(=O)C[C@H]1CC2,101
6,COc1ccccc1OCCNCC(O)COc1cccc2[nH]c3ccccc3c12 (stereo not given),120
7,Nc1c2ccccc2nc2ccccc12,118
8,C[C@]12CCC(=O)C=C1C=CC1C2CC[C@@]2(C)C1CC[C@@]21CCC(=O)O1 (stereo not given in full),119
9,COc1cc(O)c(C(=O)/C=C/c2ccc(O)c(OC)c2)c(OC)c1,77.4
10,CCc1c2c(nc3ccc(OC(=O)N4CCC(N5CCCCC5)CC4)cc13)-c1cc3c(c(=O)n1C2)COC(=O)[C@]3(O)CC,90
11,CC(=O)O[C@@H]1CC2C(C)(C)CCC(=O)[C@]2(C)C2CC[C@@]3(C)[C@H](c4ccoc4)OC(=O)C4OC43[C@@]21C (stereo not given in full),113
12,CC(=O)OCC[N+](C)(C)C,118
13,OC[C@H]1OC([S-])[C@H](O)[C@@H](O)[C@@H]1O.[Au+] (stereo not given in full),109
14,C=C(C)C1CC=C(CO)CC1 (stereo not given),117
15,Cc1cc(C(C)(C)CC(C)(C)C)ccc1OCCOCC[N+](C)(C)Cc1ccccc1,118
16,CO[C@@H]1[C@@H](O[C@@H]2O[C@H](C)[C@@H](O[C@H]3C[C@@](C)(O)[C@H](O)[C@H](C)O3)[C@H](N(C)C)[C@H]2O)[C@@H](CC=O)C[C@@H](C)[C@@H](O[C@H]2CC[C@H](N(C)C)[C@@H](C)O2)/C=C/C=C/C[C@H](C)OC(=O)C[C@H]1O,96.2
17,CN(C)CCOC(=O)C(c1ccccc1)C1(O)CCCC1 (stereo not given),115
18,CC1(C)CC2C1CCC1(C)OC1CCC2(C)O (stereo not given),120
19,FC(F)(F)COCC(F)(F)F,120
20,CCN(CCO)CCCC(C)Nc1ccnc2cc(Cl)ccc12 (stereo not given),109
